Bioassay records as filed in PubChem BioAssay.
rCAG binder – binders of r(CAG) RNA repeats, primary screen, biochemical, fluorescence. inhibition, % at 3 µM. r(CAG) RNA repeat, TO-PRO-1 dye displacement fluorescence. AID 651821, 2012. 370,000 compounds, 1.3% hits;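 active = inhibition above the plate cutoff, the mean of all test compounds on that plate plus 3 SD, cut at about 35% in these data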;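 note: 0% = DMSO alone and 100% = 100 µM mitoxantrone as full dye displacement; higher means more dye released from RNA so lower well fluorescence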
GRIN3A LBD mod – binders of NR3A ligand-binding domain, primary screen, biophysical, differential scanning fluorimetry, uHTS; Glutamate receptor ionotropic, NMDA 3A (GRIN3A) ligand-binding domain; 340,000 compounds, 2.5% hits; Tm shift relative to glycine control, % at 25 µM; NR3A LBD differential scanning fluorimetry, Tm shift; 0% = protein alone, 100% = glycine-bound protein;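 active = melting temperature shift of at least 10% of the positive control shift, at one fixed dose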
FAS TE block – FAS thioesterase domain inhibitors, primary screen, biochemical, fluorescence intensity, uHTS. inhibition, % at 15 µM. recombinant FAS-TE, OMFH fluorogenic substrate, fluorescence endpoint. 360,000 compounds, 0.67% hits;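 active = compounds whose normalised, plate-corrected inhibition of enzyme fluorescence in the single-dose primary screen is 50% or more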;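 note: 0% = DMSO with enzyme and 100% = substrate without enzyme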
Target sequence (P49327 whole entry, looked up, the tested form may be a part): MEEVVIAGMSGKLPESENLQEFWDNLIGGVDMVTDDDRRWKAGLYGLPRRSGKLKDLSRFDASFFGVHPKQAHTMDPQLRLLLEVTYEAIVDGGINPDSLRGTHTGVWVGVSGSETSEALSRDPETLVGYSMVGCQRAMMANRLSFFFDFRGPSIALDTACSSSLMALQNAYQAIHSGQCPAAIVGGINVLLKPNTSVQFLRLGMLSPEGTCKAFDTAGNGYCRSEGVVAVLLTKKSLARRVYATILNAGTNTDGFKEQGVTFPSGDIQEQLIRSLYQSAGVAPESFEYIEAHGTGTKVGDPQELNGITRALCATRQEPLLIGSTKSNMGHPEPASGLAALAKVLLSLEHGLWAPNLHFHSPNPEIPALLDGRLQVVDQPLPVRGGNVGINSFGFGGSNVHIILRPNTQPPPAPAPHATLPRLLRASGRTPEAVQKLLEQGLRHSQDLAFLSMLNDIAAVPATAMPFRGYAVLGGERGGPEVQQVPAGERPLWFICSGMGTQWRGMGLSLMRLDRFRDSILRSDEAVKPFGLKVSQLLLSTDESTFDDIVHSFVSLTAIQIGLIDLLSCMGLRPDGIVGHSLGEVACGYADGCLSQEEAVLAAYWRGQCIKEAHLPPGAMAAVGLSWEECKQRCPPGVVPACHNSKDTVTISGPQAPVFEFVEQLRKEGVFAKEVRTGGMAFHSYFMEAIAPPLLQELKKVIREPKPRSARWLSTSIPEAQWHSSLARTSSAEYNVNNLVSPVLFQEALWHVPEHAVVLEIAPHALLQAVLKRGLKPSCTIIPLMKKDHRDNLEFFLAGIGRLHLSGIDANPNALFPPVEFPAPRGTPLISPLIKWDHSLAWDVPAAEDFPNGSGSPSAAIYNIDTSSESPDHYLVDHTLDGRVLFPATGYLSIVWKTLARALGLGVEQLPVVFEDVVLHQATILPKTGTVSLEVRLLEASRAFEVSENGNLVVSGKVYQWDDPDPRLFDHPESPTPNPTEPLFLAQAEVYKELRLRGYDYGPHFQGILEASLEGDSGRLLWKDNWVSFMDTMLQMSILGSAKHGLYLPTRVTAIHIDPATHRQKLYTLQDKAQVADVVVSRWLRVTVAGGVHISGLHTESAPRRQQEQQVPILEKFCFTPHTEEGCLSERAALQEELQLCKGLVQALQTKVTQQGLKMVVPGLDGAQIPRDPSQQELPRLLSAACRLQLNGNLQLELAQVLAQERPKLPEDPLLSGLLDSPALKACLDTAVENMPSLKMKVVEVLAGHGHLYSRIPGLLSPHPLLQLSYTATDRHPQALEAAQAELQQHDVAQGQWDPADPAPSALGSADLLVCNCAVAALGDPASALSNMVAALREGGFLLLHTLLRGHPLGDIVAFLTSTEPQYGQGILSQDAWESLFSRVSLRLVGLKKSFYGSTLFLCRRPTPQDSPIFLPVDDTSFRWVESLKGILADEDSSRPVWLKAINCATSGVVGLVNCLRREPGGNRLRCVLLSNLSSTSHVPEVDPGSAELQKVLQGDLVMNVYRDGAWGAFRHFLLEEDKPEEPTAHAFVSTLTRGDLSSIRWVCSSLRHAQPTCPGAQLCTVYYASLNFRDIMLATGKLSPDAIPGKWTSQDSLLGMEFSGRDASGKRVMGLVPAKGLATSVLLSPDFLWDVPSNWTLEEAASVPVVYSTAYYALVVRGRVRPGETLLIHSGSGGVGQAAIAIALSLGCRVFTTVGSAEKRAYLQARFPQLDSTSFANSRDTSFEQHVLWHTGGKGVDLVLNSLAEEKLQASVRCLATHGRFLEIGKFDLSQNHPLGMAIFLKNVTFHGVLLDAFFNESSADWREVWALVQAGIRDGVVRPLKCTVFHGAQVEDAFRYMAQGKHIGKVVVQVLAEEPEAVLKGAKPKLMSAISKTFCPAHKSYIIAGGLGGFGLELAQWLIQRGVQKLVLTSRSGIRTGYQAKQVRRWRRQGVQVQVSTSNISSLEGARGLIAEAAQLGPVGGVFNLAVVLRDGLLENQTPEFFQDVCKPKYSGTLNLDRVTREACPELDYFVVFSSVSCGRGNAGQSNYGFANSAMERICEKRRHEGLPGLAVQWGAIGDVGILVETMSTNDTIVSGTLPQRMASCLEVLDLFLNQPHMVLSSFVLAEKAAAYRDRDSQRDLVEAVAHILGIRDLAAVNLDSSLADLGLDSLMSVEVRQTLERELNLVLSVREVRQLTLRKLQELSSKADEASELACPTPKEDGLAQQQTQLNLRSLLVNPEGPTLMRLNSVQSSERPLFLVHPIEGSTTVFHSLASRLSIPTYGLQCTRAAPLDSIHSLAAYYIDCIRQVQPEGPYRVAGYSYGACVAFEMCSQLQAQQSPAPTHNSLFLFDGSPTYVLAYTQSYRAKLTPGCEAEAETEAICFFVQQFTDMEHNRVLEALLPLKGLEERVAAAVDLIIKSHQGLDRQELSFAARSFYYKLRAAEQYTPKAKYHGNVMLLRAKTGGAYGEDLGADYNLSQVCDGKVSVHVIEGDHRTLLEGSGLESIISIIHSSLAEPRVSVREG
MPTP inh – mitochondrial permeability transition pore inhibitors, primary screen, biochemical, isolated mouse mitochondria, absorbance; Ca2+ swelling absorbance, 30 min; 360,000 compounds, 1.4% hits; inhibition, % at 10 µM;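 active = inhibition of 50% or more, scaled per plate between neutral and stimulator controls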;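 note: 0% = DMSO wells given calcium and 100% = 1 mM EGTA wells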
Myeloid diff MLP – induction of myeloid progenitor differentiation, primary screen, cell-based, flow cytometry, MLPCN library; ER-HoxA9 myeloid progenitors, lysozyme-GFP differentiation; calls only at 10 µM; 360,000 compounds, 1% hits;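 active = normalized GFP-positive differentiation at or above the plate's own cutoff, the solvent-only control mean plus 3 SD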;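 note: cells exposed to compound for four days before flow analysis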
* = called active by the depositor. Rows were chosen to be rich in hits. Some 5.7% of all compounds tested hit in one or more screens of this group.

How did CCCCN(CCCC)CC(O)c1cc(Cl)cc2c1-c1ccc(Cl)cc1/C2=C/c1ccc(Cl)cc1 (stereo not given) do in these assays?
rCAG binder: 19

Results for COc1ccc(NC(=O)C2C3C=CC4(O3)C2C(=O)N(CCN2CCCCC2)C4C(=O)NC2CCCC(C)C2C)cc1 (stereo not given) ?
rCAG binder: 0; GRIN3A LBD mod: -1; FAS TE block: -4; MPTP inh: 1; Myeloid diff MLP: inactive

How did O=C(Nc1nc(-c2ccc(Cl)s2)cs1)c1cccs1 do in these assays?
rCAG binder: 14; GRIN3A LBD mod: 17*; FAS TE block: 34; MPTP inh: 13; Myeloid diff MLP: inactive

How did COc1cccc(C(=O)NCC(C)(C)SCc2ccc(F)cc2)c1 do in these assays?
rCAG binder: -9; GRIN3A LBD mod: 10*; FAS TE block: 12; MPTP inh: 1; Myeloid diff MLP: inactive

How did C/C(=N\N1CCN(c2ccccc2)CC1)c1ccc(O)cc1 do in these assays?
rCAG binder: -1; GRIN3A LBD mod: 10*; FAS TE block: -2; MPTP inh: 0; Myeloid diff MLP: inactive

How did Nc1ccccc1Sc1ccccc1[N+](=O)[O-] do in these assays?
rCAG binder: -1; GRIN3A LBD mod: -1; FAS TE block: 7; MPTP inh: 0; Myeloid diff MLP: inactive

How did COc1ccc(-c2nc3ccccc3[nH]2)cc1 do in these assays?
rCAG binder: 0; GRIN3A LBD mod: 5; FAS TE block: -8; MPTP inh: -1

Results for CCN(CC)C(=O)CC[C@H]1CC[C@]2(CCCN(Cc3ccncc3)C2)O1 ?
rCAG binder: 0

Results for COC(=O)[C@]12C[C@H](CC(=O)NCc3cccs3)C(=O)N(CCC3=CCCCC3)C1=C[C@H](C1CCCC1)O[C@@H]2C ?
rCAG binder: 2

What do the screens show for `COc1ccc(N2CCN(S(=O)(=O)CCNC(=O)C3CC3)CC2)cc1`?
rCAG binder: -3; GRIN3A LBD mod: 13*; FAS TE block: -7; MPTP inh: -3; Myeloid diff MLP: inactive

How did O=C(CNc1ccc(F)cc1)N/N=C/c1c(O)ccc2ccccc12 do in these assays?
rCAG binder: 20; GRIN3A LBD mod: 27*; FAS TE block: 19; MPTP inh: 9; Myeloid diff MLP: inactive

Results for COc1ccccc1Cc1c(-c2ccc(C#N)cc2)nc2c(Cl)cc(C(F)(F)F)cn12 ?
FAS TE block: 0; MPTP inh: 1; Myeloid diff MLP: active

Results for Cc1ccnc(NS(=O)(=O)c2ccc(NC(=O)Cc3ccccc3)cc2)n1 ?
rCAG binder: 5; GRIN3A LBD mod: 1; FAS TE block: -14; MPTP inh: 0; Myeloid diff MLP: inactive

Results for COc1ccc2nc(C(F)(F)C(F)(F)F)c(C#N)c(N)c2c1 ?
rCAG binder: 11; GRIN3A LBD mod: 22*; FAS TE block: 9; MPTP inh: 5; Myeloid diff MLP: inactive

How did Fc1ccc2nc(Nc3nc4cc5c(cc4s3)OCO5)sc2c1 do in these assays?
rCAG binder: 6; GRIN3A LBD mod: 31*; FAS TE block: -1; MPTP inh: 7; Myeloid diff MLP: inactive

Results for Cc1ccc(S(=O)(=O)N2CCN(CC(=O)N3CCOCC3)CC2)cc1 ?
rCAG binder: -2; GRIN3A LBD mod: -1; FAS TE block: -7; MPTP inh: -2; Myeloid diff MLP: inactive

What do the screens show for `CC(=O)N(c1ccc(C)cc1)c1nc(C)cc(C)c1C#N`?
rCAG binder: -3; GRIN3A LBD mod: -1; FAS TE block: 1; MPTP inh: 2; Myeloid diff MLP: inactive

Results for Cc1cccc(NC(=S)N(CCN(C)C)C(C)c2ccccn2)c1 (stereo not given) ?
rCAG binder: -1; GRIN3A LBD mod: 2; FAS TE block: -2; MPTP inh: 5; Myeloid diff MLP: active

Results for C[C@@H]1CN([C@H](C)CO)C(=O)c2cccc(NC(=O)Nc3ccc(F)cc3)c2O[C@H]1CN(C)C(=O)Nc1ccc(C(F)(F)F)cc1 ?
rCAG binder: 7; GRIN3A LBD mod: 15*; FAS TE block: 37; MPTP inh: 0; Myeloid diff MLP: inactive

How did Cc1nc2ccc(C(=O)N3CCN(C(=O)OCc4ccccc4)CC3)cc2n1C1CCCC1 do in these assays?
rCAG binder: 2

How did COc1ccc(-c2cn[nH]c2-c2ccc(OCc3ccc(F)cc3)cc2O)cc1OC do in these assays?
rCAG binder: 6; GRIN3A LBD mod: 16*; FAS TE block: -12; MPTP inh: 6; Myeloid diff MLP: inactive

What do the screens show for `CCCCOCCCNC(=O)Cc1cccs1`?
rCAG binder: 1; GRIN3A LBD mod: 11*; FAS TE block: -9; MPTP inh: 0; Myeloid diff MLP: inactive

What do the screens show for `CC(=O)c1c(C)[nH]c(C(=O)OCC(=O)Nc2ccc3[nH]c(=O)[nH]c3c2)c1C`?
rCAG binder: 3; GRIN3A LBD mod: 21*; FAS TE block: -7; MPTP inh: -2; Myeloid diff MLP: inactive

What do the screens show for `CC(OC(=O)c1ccc(NC(=O)CC#N)cc1)C(=O)Nc1ccc2c(c1)OCCO2` (stereo not given)?
rCAG binder: 22; GRIN3A LBD mod: -1; FAS TE block: -4; MPTP inh: 0; Myeloid diff MLP: inactive

How did COc1ccc(OC)c(CN2C(=O)COc3ccccc3C2c2nnnn2C2CCCC2)c1 (stereo not given) do in these assays?
rCAG binder: 0

What do the screens show for `Fc1cccc(NCCc2c[nH]c3ccccc23)n1`?
rCAG binder: 0; GRIN3A LBD mod: 15*; FAS TE block: 10; MPTP inh: 0; Myeloid diff MLP: inactive

How did C[C@H]1C(C(=O)N(C)C2CCCCC2)=Cc2c(n(-c3ccc(F)cc3)c(=O)n2CCCOc2ccccc2)C=C1c1ccccc1 do in these assays?
rCAG binder: 12

Results for Cn1c(=O)oc2cc(S(=O)(=O)NC3CCCCC3)ccc21 ?
rCAG binder: -3; GRIN3A LBD mod: 0; FAS TE block: -4; MPTP inh: -1; Myeloid diff MLP: inactive

What do the screens show for `Cc1cccc(NC(=O)CN2C(=O)/C(=C3\SC(=S)N(CC4CCCO4)C3=O)c3ccccc32)c1` (stereo not given)?
GRIN3A LBD mod: -2; FAS TE block: 6; MPTP inh: 1; Myeloid diff MLP: inactive

How did CCOc1ccc(C=NNc2ccc(S(=O)(=O)Nc3ccccc3C(=O)O)cc2[N+](=O)[O-])cc1OC do in these assays?
GRIN3A LBD mod: 15*; FAS TE block: -1; MPTP inh: 9; Myeloid diff MLP: inactive

Results for COc1ccc(S[C@]2(C(=O)N3CCCC3)CC(=O)N(S(=O)(=O)c3ccc(F)cc3)[C@@H]2c2ccc(OC)cc2)cc1 ?
rCAG binder: 11

Results for CCc1nnc(NC(=O)c2ccc(NS(=O)(=O)c3ccccc3)cc2)s1 ?
rCAG binder: 21; GRIN3A LBD mod: -3; FAS TE block: -6; MPTP inh: 11; Myeloid diff MLP: inactive
